# Screening results from PubChem.
# TDP1 inh = qHTS Assay for Inhibitors of Tyrosyl-DNA Phosphodiesterase (TDP1). Tyrosyl-DNA phosphodiesterase 1 (Homo sapiens), Q9NUW8. recombinant TDP1, AlphaScreen DNA substrate cleavage. Potency, µM (highest dose often 130 µM), for inactives: at the highest dose activity change, negative = inhibition, usual class: inhibitors. hit rate 0.28% among 350,000. AID 485290, 2010; further: potency means the concentration at half of the fitted maximal effect; on the % scale 0 is the no-effect control and ±100 the full control effect; nearly all actives have a fitted effect of over 40% in size
# Target sequence (Q9NUW8 whole entry, looked up): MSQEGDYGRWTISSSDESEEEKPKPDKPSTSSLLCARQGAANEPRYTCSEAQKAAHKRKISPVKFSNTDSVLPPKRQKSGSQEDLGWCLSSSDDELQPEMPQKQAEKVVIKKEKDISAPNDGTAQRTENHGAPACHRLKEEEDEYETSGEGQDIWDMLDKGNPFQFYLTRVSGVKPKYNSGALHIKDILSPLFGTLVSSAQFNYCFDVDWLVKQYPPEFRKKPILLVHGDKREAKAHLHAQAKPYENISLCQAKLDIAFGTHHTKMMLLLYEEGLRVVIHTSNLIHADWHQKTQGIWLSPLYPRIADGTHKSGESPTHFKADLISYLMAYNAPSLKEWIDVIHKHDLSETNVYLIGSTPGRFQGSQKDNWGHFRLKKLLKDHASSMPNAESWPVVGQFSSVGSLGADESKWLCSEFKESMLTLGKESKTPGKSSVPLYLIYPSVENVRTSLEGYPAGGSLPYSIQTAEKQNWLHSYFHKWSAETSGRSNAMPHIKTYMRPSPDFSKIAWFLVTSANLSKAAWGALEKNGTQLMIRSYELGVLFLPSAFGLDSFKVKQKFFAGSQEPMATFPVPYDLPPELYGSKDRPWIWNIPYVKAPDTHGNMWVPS
#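 E. coli-derived human Tdp1, 1 nM final. Cpd preinc 15 min RT; substrate 15 nM final, 5 min RT; AS bead mix 10 ug/ml final, 10 min RT. Signal loss = tyrosine-FITC cleavage. No-enzyme wells = max signal.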
# HepG2 tox = qHTS for Inhibitors of TGF-b: Cytotox Counterscreen. HepG2 CAGA-GFP viability, ATP luminescence, 18 h. Potency, µM (series often up to 46.1 µM), inactives show at the highest dose activity change, negative = cytotoxicity, most hits filed as cytotoxic. hit rate 0.76% among 410,000. AID 588856, 2011; further: potency means the concentration at half of the fitted maximal effect
#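 HepG2 CAGA-GFP cells (1000/well, DMEM with 1% FBS) received compound, then TGF-beta at 500 pg/mL final, and were incubated 18 hours at 37 degrees C. Viability was read by CellTiter-Glo luminescence. Media-only wells were set as complete cell-killing and DMSO as no toxicity.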
# TGFb SMAD3 inh = qHTS for Inhibitors of TGF-b; HepG2 CAGA-GFP TGF-b/SMAD3 reporter, GFP fluorescence, 18 h; TGF-beta stimulated, 500 pg/mL final; Potency, µM (series often up to 46.1 µM), for the others: at the top dose activity, negative = inhibition, usual class: inhibitors; hit rate 1.2% among 410,000; AID 588855, 2011; further: potency means the concentration at half of the fitted maximal effect; on the % scale 0 is the no-effect control and ±100 the full control effect; nearly all actives have a fitted effect of over 65% in size
#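 Per well, imaged GFP fluorescence of HEPG2 CAGA-GFP cells gives the signal; cells get compound, then TGF-beta (500 pg/mL final), 18 h at 37 degrees C; %Activity versus -TGF-beta and +DMSO controls.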
# DT40 TDP1 CPT = qHTS for Inhibitors of human tyrosyl-DNA phosphodiesterase 1 (TDP1): qHTS in cells in presence of CPT | chicken DT40 Tdp1-/-;hTDP1 cells + 20 nM CPT, ATP luminescence, 48 h | hit rate 12% among 420,000 | Potency, µM (titrated, usually from 46.2 µM), inactives show top-dose activity change, negative = growth inhibition, actives largely listed as inhibitors; further: potency means the concentration at half of the fitted maximal effect; on the % scale 0 is the no-effect control and ±100 the full control effect; nearly all actives have a fitted effect of over 55% in size
#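 Chicken DT40 Tdp1-/- cells stably complemented with human TDP1 were seeded at 400 cells/well in medium containing 20 nM camptothecin, exposed to pin-transferred compounds, and grown at 37 °C for at least 48 hr. Viability was read as ATP luminescence.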
# TDP1 cell noCPT = qHTS for Inhibitors of human tyrosyl-DNA phosphodiesterase 1 (TDP1): qHTS in cells in absence of CPT; DT40 Tdp1-/- hTDP1 cells, no CPT, ATP luminescence, 48 h; Potency, µM (titrated, usually from 46.2 µM), without a hit: at the top dose activity change, negative = growth inhibition, most hits filed as inhibitors; hit rate 15% among 420,000; AID 686978, 2013; further: potency means the concentration at half of the fitted maximal effect; on the % scale 0 is the no-effect control and ±100 the full control effect; nearly all actives have a fitted effect of over 55% in size
#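 Camptothecin absent (DMSO only). Human TDP1-complemented DT40 knockout cells, 400 cells/well, 37 °C for minimum 48 hr; ATP measured via CellTiter-Glo, 30 min dark incubation, luminescence.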
# IL1B secr inh = qHTS for Inhibitors of Inflammasome Signaling: IL-1-beta AlphaLISA Primary Screen. hit rate 4.7% among 360,000. THP-1 LPS/ATP IL-1B secretion, AlphaLISA, 16 h; stronger effect = lower value. activity change, % at 57.5 µM; in the data active means activity change below about -50%; inconclusive means mostly about -30% to -49%; further: on the % scale 0 is the no-effect control and ±100 the full control effect
#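 THP-1 cells pretreated 1 hr with compounds (up to 57.5 uM final), then stimulated with LPS (250 ng/mL final) plus ATP (1.25 mM final); secreted IL-1B measured by AlphaLISA after 16 hr, decreased signal indicating inhibition.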
# * marks the source's active call; other numbers are inactive results; u = inconclusive; x = no result shown; [ ] = remark or other dose. In the library only some 18% were active in any assay of this set; here they are far more common. Unless noted, the call rests on the fitted dose curve; in most records, active means well fitted curve in the direction sought with a large enough effect; inconclusive means small, poorly fitted or top-dose-only effect, or another doubt; inactive means no such curve, though single readings can be large; an effect the other way counts as inactive or inconclusive.
SMILES,TDP1 inh,HepG2 tox,TGFb SMAD3 inh,DT40 TDP1 CPT,TDP1 cell noCPT,IL1B secr inh
C=CCn1c(O)c(/C(CC)=N/NC(=S)Nc2ccccc2)c(=O)[nH]c1=O,40µM*,10%,4%,9%,-1%,8
O=C(CSc1ccc(-c2ccco2)nn1)Nc1ccccc1,3%,-19%,-29%,-3%,u,15
COc1ccc(-c2cc3nc(C)c(CCC(=O)N4CCN(c5cc(C)ccc5C)CC4)c(C)n3n2)c(OC)c1,5%,0%,12%,8.2µM*,9.2µM*,x
O=C(Cc1ccccc1)N1CCN(C2CCCC2)CC1,-2%,1%,2%,-3%,-13%,22
C[C@]12CCC3C(CC[C@H]4CC(=O)CC[C@]34C)C1CCC2=O (stereo partly specified),2%,4%,2%,u,u,16
COc1ccc(C2C(C(=O)N3CCC4(CC3)OCCO4)c3cc(OC)c(OC)cc3C(=O)N2C)cc1 (stereo unspecified),5%,-80%,-6%,1%,-9%,-1
O=c1[nH]c(=S)[nH]c(O)c1N=Nc1ccc(S(=O)(=O)N2CCOCC2)cc1,20µM*,17%,8%,17%,23%,15
Oc1ccccc1/C=N/[n+]1ccccc1,0%,1%,-13%,21µM*,18µM*,4
C=CC[C@@H](CC(=O)N[C@@H](CO)Cc1ccccc1)C(=O)NCCOC(=O)[C@@H](CC=C)Cc1ccc(F)cc1,0%,6%,7%,8%,-3%,4
O=C(O)/C=C\CO,4%,x,x,-1%,0%,x
CN1c2ccc([N+](=O)[O-])cc2CC2(C(=O)NC(=O)N(c3ccccc3)C2=O)C1c1ccccc1 (stereo unspecified),1%,-2%,-14%,13µM*,18µM*,19
O=S(=O)(c1ccccc1)N1Cc2ccccc2-n2nncc2C1,x,-13%,-4%,u,21µM*,3
CCOC(=O)[C@]12Cc3c(cc(OC)c(OC)c3OC)[C@H]1N(C)C(=O)c1ccccc12,x,x,x,u,21µM*,-55*
CCc1ccc(NC(=O)CN2C(=O)C3(SCC(=O)N3c3ccc(F)c(F)c3)c3ccccc32)cc1 (stereo unspecified),2%,-22%,u,18µM*,u,x
COc1ccc(OC)c(NC(=O)Cn2cc(C(=O)c3ccccc3)c3ccccc32)c1,6%,-15%,u,u,u,x
CN(C)C(=O)Oc1ccc2c(c1)O/C(=C\c1ccc(Cl)cc1)C2=O,x,-1%,-2%,-30%,u,-2
COc1cc(CN2CCc3nc(N4CCN(c5ncccn5)CC4)ncc3C2)cc(OC)c1OC,-1%,-19%,u,8.2µM*,8.2µM*,x
CCn1ccnc1CN1CCCC(C(=O)c2cc(Cl)ccc2OC)C1 (stereo unspecified),0%,0%,-15%,u,u,-75*
O=C(O)COc1nc(Cl)c(Cl)cc1Cl,9%,x,x,u,u,x
Cc1cc(OC(=O)N2CCCCC2)c(C(C)C)cc1[N+](C)(C)C,8%,x,x,u,u,x
CCCC[N+]12C3CC(C(CC)[C@H]1O)[C@@H]1C(O)C4(C[C@@H]12)c1ccccc1N(C)C34 (stereo partly specified),12%,x,x,u,-10%[9.04 µM],x
O=S(=O)(NCc1ccncc1)c1ccc(F)c(F)c1,x,-27%,6%,10µM*,6.5µM*,2
